Assay results: PubChem BioAssay AID1233 (SRMLSC, 2008)
Results with a measured potency or affinity are listed apart. Values without a mark were called inactive.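 Rule for the calls: active = a dose-response curve fit returns a half-maximal inhibitory concentration, extrapolated values included; inactive = the fit returns no such concentration.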

Target: HMG-CoA reductase [Enterococcus faecalis] (UniProt Q9FD70)
Experiment: inhibitors of E. faecalis class II HMGR, confirmation, biochemical, Enterococcus faecalis (AID 1233);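 note: 0% = full reaction carrier wells and 100% = background wells lacking mevalonate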
Conditions: purified E. faecalis HMGR, NADPH absorbance 340 nm kinetics; series mostly up to 100 µM; inhibition: at the top concentration

Structure (SMILES) | inhibition [%]
CN(C)c1ccc2c3c(ccc(N(C)C)c13)COC2 | -7.56
CCOC(=O)/C(C#N)=C/c1ccc(SC)cc1 | -12.1
COc1cccc(CNC(=O)CCS(=O)(=O)c2cccs2)c1 | 0.24
CCCCCC(=O)Nc1ccc(Cc2ccncc2)cc1 | 0.09
CCCCNC(=O)c1ccccc1NC(=O)CCSc1ccccc1 | -7.76
C=CCN1CCN(C(c2cc(OC)ccc2OC)c2nnnn2CC2CCCO2)CC1 (configuration not stated) | 0.95
COc1ccc(C(=O)NC2CCN(C(=S)NCCc3ccccc3)CC2)cc1 | -7.64
CCn1c2ccccc2c2cc(NC(=O)CSc3nnc(-c4ccc(OC)c(OC)c4)n3N)ccc21 | 0.13
Cc1ccccc1NC(=O)Cn1c(CCC(=O)O)ccc1-c1cccs1 | -2.46
O=C(CN1CCN(Cc2ccc(F)cc2Cl)C1=O)NCCc1ccc(Cl)cc1 | -0.91
CCOc1cc(N2CCOCC2)c(OCC)cc1NC(=O)CC12CC3CC(CC(C3)C1)C2 | -4
CCCNCc1cc(OC)c(OCc2ccccc2)cc1Br | -4.86
COC(=O)c1ccccc1NC(=O)NCc1ccco1 | -2.25
CN(C)CCCNC(=O)c1cc(C(=O)C2CCCCC2)c[nH]1 | -3.15
CC(=O)c1cccc(NC(=O)Nc2csc3c2CCCC3)c1 | -3.82
CNc1cc(N2CCCCCC2)ccc1[N+](=O)[O-] | -0.58
CS(=O)(=O)N(CC(N)=O)c1cccc(Br)c1 | -5.05
CC(=O)NCCn1c(SCc2cc(=O)n3cc(Cl)ccc3n2)nc2ccccc2c1=O | -10.6
COc1ccc(CN2CCNC(=O)C2CC(=O)NCCc2c[nH]c3ccccc23)c(OC)c1 (configuration not stated) | 0.02

Structure (SMILES) | inhibition [%]
CCOc1cc(S(=O)(=O)N(CC)CC)c(OCC)cc1-n1cnnn1 | -0.8
CC(=O)c1ccc(N2CCN(C(=O)Cc3n[nH]c(=O)c4ccccc34)CC2)cc1 | -5.17
C/C(=N/NC(=O)c1cc(O)c(O)c(O)c1)c1ccc([N+](=O)[O-])cc1 | 7.14
COc1ccc(OC)c(-n2nnnc2SCC(=O)Nc2ccccc2N2CCOCC2)c1 | -5.58
CCCn1c(C(O)c2ccc(OC)cc2)nc2ccccc21 (configuration not stated) | 2.18
COC(=O)CNC(=O)c1cc(OC)cc(OC)c1 | -3.23
COC(=O)C1=C(C)Nc2c(c(=O)n(C)c(=O)n2C)C1c1cccnc1 (configuration not stated) | -1.92
CCC1(CC)C(=O)NN(c2ccccc2)C1=O | -1.66
CCN(CC)C(=S)NC(=O)c1cccnc1 | -4.89
CC(=O)N(C)c1nc(N)n(-c2ccccc2)n1 | -3.93
Cc1cc(C=O)c2c(c1)C=CC1(Oc3ccccc3C(=O)N1C)O2 (configuration not stated) | -7.06
O=C(NN1S(=O)(=O)c2ccccc2S1(=O)=O)c1ccc(Br)cc1 | -12.5
O=C(Nc1ccccc1)Nc1ccc2ocnc2c1 | -4.39
O=C1c2ccccc2C(=O)N1CCC(O)C[N+](=O)[O-] (configuration not stated) | -11.1
CCN(C(=O)Cn1cc(C(F)(F)F)ccc1=O)c1c(N)n(Cc2ccccc2)c(=O)[nH]c1=O | -2.65
CN(CC(=O)NCCc1ccccc1)S(=O)(=O)c1ccccc1 | -6.56
O=C(Oc1ccccc1O)c1cccc2ccccc12 | -3.31
O=C(COCc1nc2ccccc2c(=O)[nH]1)NCC1CCCCC1 | -3.54
